Consider 15 compounds from PubChem BioAssay (NCI).

Molecules are shown by their SMILES. The panel holds about 83,000 compounds, 20% with a hit somewhere; the sample as a whole holds those more often.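 Percent growth is the endpoint: 0 to 100 indicates growth inhibition (40 means 60% inhibition), 0 means no net growth, and negative values indicate cell death.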 Activity calls are given as the source filed them. The calls were made as follows: active = growth percent below 10; inactive = the rest.

This assay deals with HOP-92 NSCLC. In words: NCI-60 one-dose screen, 48 h (100 = growth as untreated, 0 = no growth, -100 = all killed). The following applies: 10 µM unless noted.
As to `CCCc1cc(NC)nc(S(=O)(=O)CC)n1`, the growth was 108% (inactive).
Then `Cc1ccc(Cl)cc1Nc1nc(C(F)(F)F)ccc1C(=O)N/N=C/c1cccnc1`, with 11.3% (inactive).
As to `Cc1ccc(/C=C2\CN(C(=O)OC(C)(C)C)C/C(=C\c3ccc(C)cc3)C2=O)cc1`, the growth was 84.1% (inactive).
For `O=C(Nc1cccc([N+](=O)[O-])c1)c1cc2ccccc2cc1O` the value was -9.02% (active); for `NC(=O)c1c(NC(=O)c2ccccc2)sc2c1CCC(=O)C2`, -11.5% (active).
Then `COc1cc(N2C(=O)[C@H](O)C2c2ccc(SC)cc2)cc(OC)c1OC` (stereo not given in full), with 26.1% (inactive); and `Cn1cc(-c2nc(-c3c[nH]c4ccncc34)cs2)c2ccccc21`, with 53.9% (inactive); and `OCCNCCCOc1ccc2ncnc(Nc3ccc(Oc4cccc(C(F)(F)F)c4)c(Cl)c3)c2c1`, with 40.5% (inactive).
Then `O=S(=O)(NCCNc1cc(-c2c(-c3cccc(O)c3)nc3sccn23)ccn1)c1ccc(C(F)(F)F)cc1`, with 61.9% (inactive); and `CCOC(=O)c1nc(Nc2ccc(NC(=O)Nc3ccc(F)cc3)cc2)c2ccccc2n1`, with 106% (inactive); and `CCN1C(=O)N(CC)C2C1NN=c1s/c(=C\c3cccc([N+](=O)[O-])c3)c(=O)n12` (stereo not given), with 55.2% (inactive).
In the case of `C#Cc1cccc(Nc2ncnc3ccc(-c4cnc(N)nc4)cc23)c1`, the growth was 15% (inactive).
Then `CCN(CC)CCSc1nc(-c2ccccc2)c(C#N)c(=O)[nH]1`, with 120% (inactive); and `CN1C(=O)/C(=C/c2cn(-c3ccccc3)nc2-c2ccccc2)SC1=S`, with 51.4% (inactive); and `O=C1Nc2ccccc2/C1=C\c1nc(-c2ccccc2)n2ccccc12`, with 121% (inactive).
